Screen size: about 200,000 compounds; about 18,000 (9%) were called active. Cut-off read from the data, not from the text of the source: active = inhibition above about 50%; inactive = the rest. For the sample, actives were picked, then their nearest neighbours and some compounds at random. Where a SMILES comes first, the peptide text is derived from it. [ ]: non-standard residue; d: D form. ξ: configuration not given here. ξM = CSCCC(N)C(=O)O

The assay in a line: Leishmania major promastigote growth inhibition, primary screen (AID 1063).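 Note: promastigotes grown with compound for 44 hours at 28 °C.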 The conditions noted are these: Leishmania major promastigotes, resazurin fluorescence viability; at 10 µM; stronger effect = higher value. A general note: Alamar Blue is a resazurin reagent that responds to reducing activity.
`CCc1ccc(CN2C(=O)c3ccccc3C2C(=O)NCC2CCCO2)cc1` (stereo not given): the inhibition (usually the drop in the measured response relative to a control, in per cent) is 5.61% (inactive).
Then `COc1ccc(CNC(=O)CCCn2nc(C)c([N+](=O)[O-])c2C)cc1`, with -8.33% (inactive); and `COc1ccc2c(c1)C(SCC(=O)NCc1ccccc1)CC(C)(C)O2` (stereo not given), with -6.83% (inactive).
Then `COc1ccc(-n2c(SCC(=O)NCc3ccco3)nnc2-c2c[nH]c3ccccc23)cc1`, with 97.7% (active).
Then `CCOC(=O)C1CCN(C(=O)c2ccccc2N(C)S(=O)(=O)c2ccccc2)CC1`, with 53.4% (active); and `CCOC(=O)N1CCN(C(=O)CSc2nc(C)nc3c2c(=O)n(C)c(=O)n3C)CC1`, with 8.12% (inactive).
Turning to `COc1ccc(CC(NC(C)=O)C(=O)NC2CCN(C(=O)c3ccc(OC)c(OC)c3)CC2)cc1OC` (stereo not given), the inhibition was -4.66% (inactive).
Then `Cc1ccc(S(=O)(=O)Nc2nc3ccccc3s2)cc1[N+](=O)[O-]`, with -8.33% (inactive); and `O=C1Oc2ccccc2C(=O)/C1=C/c1ccccc1O`, with 7.18% (inactive).
Regarding `Cc1cc(C(=O)NNC(=O)CCC2CCCCC2)c(C)o1`, the inhibition was -8.93% (inactive).
On to `COCCCNC(=O)Cn1c(=O)n(Cc2ccccc2Cl)c(=O)c2cc(OC)c(OC)cc21`, for which the inhibition was -3.45% (inactive).
Take `Cc1[nH]c2c(C(=O)N3CCCC(CCC(=O)NCc4ccccc4F)C3)cccc2c1C` (stereo not given): the inhibition was 3.43% (inactive).
Then `O=[N+]([O-])c1ccc(NCCCN2CCOCC2)c(Cl)c1`, with 90.3% (active).
With `COC(=O)c1ccc(Cc2ccccc2)o1`, the inhibition is -4.65% (inactive).
Then `N#C/C(=C1\CCCN1)c1nc(-c2ccccc2)cs1`, with 4.05% (inactive); and `CCCCNC(=O)CCn1c(=O)c2ccccc2n(Cc2cc(C)ccc2C)c1=O`, with 58% (active).
As to `O=C1/C(=C/c2ccc3c(c2)OCO3)CCC/C1=C\c1ccc2c(c1)OCO2`, the inhibition was 39.8% (inactive).
In the case of `COC(=O)CNC(=O)C(CCSC)NC(C)=O` (stereo not given) (Ac-[ξM]-Gly-OMe) it was -3.76% (inactive); in that of `COn1c(-c2ccc(Cl)cc2Cl)nc2ncccc21`, -6.75% (inactive).
In the case of `O=C(CN1C(=O)C2C3CCC(C3)C2C1=O)Oc1ccc2ccccc2c1` (stereo not given) it was 7.23% (inactive).
As to `O=C(CCC1CCCN(Cc2ccc(O)c(Cl)c2)C1)NCc1ccccc1F` (stereo not given), the inhibition is 45.2% (inactive).
In the case of `Cc1nn(C)c(C)c1S(=O)(=O)N1CCC(CO)(Cc2ccc(Cl)cc2)CC1` it was 2.5% (inactive); in that of `O=C(Nc1ccc(S(=O)(=O)N2CCCC2)cc1Cl)C1=COCCO1`, 13.3% (inactive).
For `c1ccc(-c2ccccc2OCCN2CCCCC2)cc1`, the inhibition was 8.2% (inactive).
Consider `Cc1cc(NC(=O)CSc2nc3ccccc3n2CC(C)C)no1`, for which the inhibition was 10.5% (inactive).
Then `COC(=O)c1cccnc1NC(=S)NC(C)C`, with -3.71% (inactive); and `COC(=O)c1c(CCl)noc1C(=O)NC(C)C`, with 100% (active).
On to `O=C(CC1C(=O)NCCN1CC(c1ccccc1)c1ccccc1)NCCc1cn[nH]c1` (stereo not given), for which the inhibition was -0.14% (inactive).
Then `COc1ccc(O)c(C=Nc2cc(C)on2)c1`, with -9.53% (inactive); and `CCc1ccc(N2CC(O)=C(c3nc4ccccc4c(=O)[nH]3)C2=N)cc1`, with -1.01% (inactive).
In the case of `NS(=O)(=O)c1ccc(NC(=O)COC(=O)C2(c3ccc(F)cc3)CCCC2)cc1`, the inhibition is 70.2% (active).
In the case of `O=C(c1ccc(Cl)c([N+](=O)[O-])c1)N1CCN(c2ccccc2)CC1` it was -0.23% (inactive); in that of `O=[N+]([O-])c1ccc(C=Nc2ccc(Cl)cc2Cl)s1`, 100% (active).
In the case of `CCCc1cc(=O)[nH]c(SCC(=O)OCc2ccccc2)n1` it was 1.09% (inactive); in that of `N#Cc1nc(Cc2ccccc2)oc1NCCc1ccccc1`, 0.9% (inactive).
With `Cc1c(CN2CCC(CO)(CCOc3ccccc3)CC2)[nH]c2ccc(Cl)cc12`, the inhibition is 100% (active).
Then `Cc1cc(Br)ccc1NC(=O)C1CCCO1` (stereo not given), with -3.76% (inactive); and `CCCCn1c(N)c(N2CCOCC2)c(=O)n(CC(=O)NCCc2ccccc2)c1=O`, with 1.59% (inactive); and `Cc1ccnc(N2CCCC(C(=O)Nc3cc(F)ccc3C)C2)n1` (stereo not given), with -1.61% (inactive).
Turning to `[O-][n+]1c2c(nn1-c1ccc(Cl)c(Cl)c1)-c1nonc1CC2`, the inhibition was 13.6% (inactive).
In the case of `CC(C)OC(=O)CN1CCN(c2ccc(Cl)cc2)CC1` it was -1.87% (inactive); in that of `CCCc1nc(SCC(=O)Nc2ccccc2OC)c2c(=O)n(C)c(=O)n(C)c2n1`, -9.77% (inactive); in that of `CCNC(=O)COc1cc(C)c(Br)c(C)c1`, -1.41% (inactive).
Then `OCC(O)CN(c1ccccc1)c1ccccc1` (stereo not given), with -1.63% (inactive).
In the case of `COc1ccccc1N1CCN(C(=O)c2cc3c(-c4ccc(Cl)cc4)nn(C)c3s2)CC1` it was 60.4% (active).
Turning to `CC(C)(C)CC(C)(C)NCC(O)COCCOc1ccc(Br)cc1` (stereo not given), the inhibition was 96.6% (active).
In the case of `O=C(Cc1ccccc1)NNC(=O)C1CCN(c2ncccn2)CC1` it was -9.12% (inactive); in that of `O=C(CCN1C(=O)c2ccccc2C1=O)Nc1ccncc1`, -8.03% (inactive); in that of `Cn1cccc1/C=C1\SC(=O)N(CC(=O)Nc2ccc(F)cc2)C1=O`, -0.17% (inactive).
For `Cc1sc2ncnc(Sc3nc4ccccc4s3)c2c1C`, the inhibition was 7.91% (inactive).
Turning to `CCCC1NC(=S)NC(C)=C1C(C)=O` (stereo not given), the inhibition is -12.4% (inactive).
In the case of `CC(=O)Nc1ccc(S(=O)(=O)N2CCN(CCCOc3cc(C)ccc3C)CC2)cc1` it was 72.8% (active); in that of `CC(=O)NC1(c2ccc(F)cc2)CCN(C(=O)c2c(F)cccc2F)CC1`, -1.81% (inactive); in that of `CNS(=O)(=O)c1cnccc1N1CCN(c2cccc(C)c2)CC1`, 8.07% (inactive).
Then `Cc1ccc(-c2ccc(/C=N/NC(=O)CN3CCOCC3)o2)cc1[N+](=O)[O-]`, with 96.8% (active).
For the compound `CCN(CC)N=Nc1cccc(NC(C)=O)c1`, the inhibition was -3.03% (inactive).
Turning to `CNS(=O)(=O)c1ccc(NC(=O)C2CC(=O)N(c3ccc(Cl)cc3)C2)cc1` (stereo not given), the inhibition was 13.6% (inactive).
As for `Cc1cc2cc3c(cc2nc1SCC(=O)Nc1c(C)cccc1C)CCC3`, the inhibition was 78.9% (active).
Then `CCN(C(=O)CN1CCN(Cc2ccccc2)CC1)c1c(N)n(Cc2ccccc2)c(=O)[nH]c1=O`, with -0.59% (inactive).
Then `O=C(NCc1ccco1)C(=O)c1cn(CC(=O)N2CCCCCC2)c2ccccc12`, with 5.44% (inactive).
